HCV inh: inhibitors of hepatitis C virus infection; Potency, µM (doses to about 41.8 µM), for the others: top-dose activity change, negative = inhibition, actives largely listed as inhibitors; 3.4% of 340,000 active; Huh7.5.1 HCVcc-Cre infection, luciferase reporter, 44 h; AID 651820; active = well fitted inhibition curve with a large enough effect; inconclusive = small, poorly fitted or top-dose-only effect, or another doubt; inactive = no such curve, though single readings can be large or run the other way; also: potency is read from the fitted curve at half-maximal effect
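Whole-lifecycle infectious HCVcc-Cre system; cells 1,000/well, compound then virus (~0.5 moi) added 4 h after plating, 44 h culture. Luciferase read 15 sec following 15 min substrate incubation, room temp.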
Marburg entry inh: inhibitors of Marburg virus binding or cell entry. Marburg virus pseudotyped entry inhibition, cell reporter. AID 540276. Potency, µM (top dose mostly 37.8 µM), for inactives: at the top dose activity change, negative = inhibition, hits mostly inhibitors. 1.8% of 300,000 active; calls by dose curve; tested in HEK293 cells; also: potency is read from the fitted curve at half-maximal effect
FMDV antiviral: blocks foot and mouth disease virus | FMDV antiviral cell-based qHTS | Potency, µM (series often up to 57.9 µM), without a hit: at the top dose activity change, negative = inhibition, hits mostly inhibitors | 1.2% of 410,000 active; calls by dose curve; tested in HEK293T cells; also: read-out not given here; potency is read from the fitted curve at half-maximal effect; nearly all actives have a fitted effect of over 45% in size
Lassa entry inh: Lassa virus entry inhibition. Potency, µM (series often up to 37.9 µM), for inactives: at the top dose activity change, negative = inhibition, most hits filed as inhibitors. 1.2% of 300,000 active. AID 540256. Lassa virus pseudotype entry inhibition, cell reporter; calls by dose curve; tested in HEK293 cells; also: potency is read from the fitted curve at half-maximal effect; nearly all actives have a fitted effect of over 50% in size
HCMV antiviral: human cytomegalovirus inhibition | 4.5% of 410,000 active | HFF cells, HCMV-luciferase reporter, 72 h; active compounds read low | activity change, negative = inhibition, % at 57.5 µM; in the data active = activity change below about -60%; inconclusive = no clear call, values can overlap the other calls; inactive = above about -39%
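Human foreskin fibroblasts infected with luciferase-reporter HCMV at MOI 1 PFU/cell, compounds at two doses. Luciferase measured 72 h post infection; normalized to buffer-only basal and Salinomycin (10uM) controls.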
* marks the source's active call; other numbers are inactive results; u = inconclusive; x = no result shown; [ ] = dose if it differs, or a comment. In the library only some 7.9% were active in any assay of this set; here they are far more common. % is scaled to controls: 0 for no effect and ±100 for the full control effect.

SMILES | HCV inh | Marburg entry inh | FMDV antiviral | Lassa entry inh | HCMV antiviral
CCN(CC)C(=O)[C@H]1C[C@H](CC(=O)NCC23CC4CC(CC(C4)C2)C3)C(=O)N2CCc3c([nH]c4cc(-c5ccco5)ccc34)[C@]12C | 13.0% | x | u | x | -3.0
CCN1CCc2c(sc(NC(=O)c3ccc(S(=O)(=O)N4CCOCC4)cc3)c2C(=O)OC)C1 | u | 10µM* | -2.0% | u | 15.3
COc1ccc(NC(=O)C(=O)NCCCn2ccnc2)cc1 | 9.0% | -3.5%[46.1 µM] | 3.9% | u | -60.5*
O=C(NC1CCCCC1)N1CCN(c2nc(-c3ccccc3)cs2)CC1 | 10µM* | u | u | -19.2% | u
COC(=O)C1CCN(CC(=O)NC(=O)NC2CCCCC2)CC1 | 14.5% | u | -1.7% | 2.1%[46.1 µM] | -97.9*
Cc1ccc(S(=O)(=O)CCc2nc3ccccc3[nH]2)cc1C | -5.6% | -21.4%[46.1 µM] | 11.9% | x | -26.5
CN(CC(=O)Nc1cccc(F)c1)C(=O)c1ccc(N2CCCC2)c([N+](=O)[O-])c1 | u | -29.7%[46.1 µM] | -9.1% | -7.1% | -61.3*
Cc1cccc(C(=O)Nc2sc3c(c2C(=O)O)CCCC3)c1 | u | 2µM* | -10.2% | u | -6.3
O=C(CNS(=O)(=O)c1ccccc1)OCC(=O)c1c[nH]c2ccccc12 | 9.4% | x | 6.7% | x | 37.2
C[C@@H]1NC(=O)[C@H](CCCN=C(N)N)NC(=O)c2cc([N+](=O)[O-])cc(I)c2NCCC[C@@H](C(N)=O)NC1=O | 7.94µM* | 3.4% | -16.4% | 4.6% | -4.7
CC(Nc1nc(N2CCNCC2)nc2ccccc12)c1ccccc1 (centres undefined) | 10µM* | u | u | u | -36.0
CCOc1ccc(C2=Nn3c(nnc3-c3ccccc3OC)SC2)cc1 | u | 0.291µM* | -26.2% | 0.0231µM* | -94.3*
CCCCn1c(CCC)nc([N+](=O)[O-])c1Sc1ccc(Cl)cn1 | -28.0% | u | u | u | -77.3*
CCCc1cc(C(=O)N/N=C/c2ccc(CC)s2)c2ccccc2n1 | u | u | u | -8.6% | 5.1
O=C(c1ccco1)N1N=C(c2ccc(Br)cc2)CC1(O)C(F)(F)F (centres undefined) | u | 10µM* | u | u | u
Cc1ccc(S(=O)(=O)Cn2nnnc2CN2CCCC3(CCCCC3)C2)cc1 | 2.6% | u | x | u | -68.3*
O=C(NC1CC1)C1=C[C@H](c2csc3ccccc23)C[C@H](OCCCCO)O1 | -18.6% | x | -5.8% | x | 1.1
O=C(O)CN1C(=O)/C(=C\c2ccccc2OCc2ccc(Cl)cc2Cl)SC1=S | 30.1% | -15.4%[46.1 µM] | 25.1µM* | 9.4%[46.1 µM] | -32.0
CCOc1ccc(OCCC(=O)Nc2cccc(S(=O)(=O)N3CCCC3)c2)cc1 | 11.2µM* | u | 0.0% | u | -32.1
COc1ccc(N2CCN(S(=O)(=O)c3ccc4c(c3)CCCN4C(C)=O)CC2)cc1 | x | x | 0.0% | -0.4%[46.1 µM] | -3.4
COc1cc(C=O)c(Br)cc1OCc1ccc(C)cc1 | -21.3% | u | x | 6.1% | 5.7
COc1ccc(S(=O)(=O)c2cnc3ccc(Cl)cc3c2N2CCCCC2C)cc1 (centres undefined) | x | u | -1.9% | x | -39.7
COc1cccc(Cn2cccc(NC(=O)Nc3ccc(C#N)cc3)c2=O)c1 | 3.98µM* | u | 17.8µM* | u | -66.1*
CNC(=O)c1ccccc1NC(=O)c1cccc(S(=O)(=O)N2CCC(C)CC2)c1 | u | u | 0.1% | 22.4µM* | -34.6
CCOc1ccc(/C=N/NC(=O)C2CCCC2)c(OCC)c1 | -11.0% | 1.6%[46.1 µM] | 15.6% | -25.1%[46.1 µM] | u
SMILES | HCV inh | Marburg entry inh | FMDV antiviral | Lassa entry inh | HCMV antiviral
Cc1nc2c(Cl)cc(Cl)cc2[nH]1 | u | 4.3% | 6.8% | 22.3% | -65.5*
c1ccc(Cn2ccc(-c3cnc(-c4ccccc4)s3)n2)cc1 | u | u | -17.0% | 11.2µM* | 57.6
CC(=O)NCc1c(I)c(NC(C)=O)c(I)c(C(=O)O)c1I | x | x | -17.6% | x | x
COc1ccc(N(CC(=O)Nc2c(C)n(C)n(-c3ccccc3)c2=O)S(=O)(=O)c2ccccc2)cc1OC | u | u | 28.4% | 11.8% | -4.9
CN(C)CC(C)(C)CNC(=O)c1cnn(-c2nccc(-c3ccc4c(c3)OCO4)n2)c1-c1ccco1 | x | x | -3.8% | x | x
O=C(Sc1cccc2cccnc12)c1ccccc1Br | x | x | x | x | -96.9*
COc1ccc(N2CCN(C(=O)c3cccc(NC(=O)c4nsc5ccccc45)c3)CC2)cc1 | x | x | 6.3% | -27.5%[46.1 µM] | 33.4
